Assay results from ChEMBL document CHEMBL3988442, “University of Dundee, Small-Polar-MMV Screening Library” (2021).
The campaign covered roughly 48,000 compounds. About 13,000 (27%) showed an effect of 50% or more. The list shows a part of the results.

Tested on: Wolbachia pipientis
Experiment: Anti-Wolbachia Cell-Based Screen
Format: functional
Design: scale not given: in the data most compounds retested in dose-response had high values
Conditions: 5 µM

SMILES	Percent Effect [%]
Cn1nc(CNC(=O)c2nc3ccccc3s2)c2c1CCOC2	-7.604
CCCc1cnc(C)nc1N1CCC2(CC1)CNC(=O)O2	7.463
Cc1cc(N2CCC(CO)(CC3CCCCO3)CC2)c2ccccc2n1 (centres undefined)	-1.662
CCC1(O)CCCN(c2nc(C(C)(C)C)nc3c2cnn3C)C1 (centres undefined)	-1.49
Cc1cccc(C2CCCCCN2Cc2cn(C)nc2C)c1 (centres undefined)	99.27
CC(C)Sc1ccc(C(C)Nc2nc3c(cnn3C)c(=O)[nH]2)cc1 (centres undefined)	-4.166
CNC(=O)NCC1CCC2(CCN(C(=O)c3ccccc3)CC2)CO1 (centres undefined)	108.3
CN(C)CC1(O)CCCN(C(=O)Cc2ccc(Cl)c(Cl)c2)C1 (centres undefined)	6.381
COc1ccccc1C(=O)N1CCN(C(=O)CCn2ccnc2)CC1	1.871
Cc1cc(C)nc(NC2CCN(CCOC(C)C)CC2)n1	107
COc1cc(C)ccc1OCC(=O)Nc1ccnc(OCCN(C)C)c1	10.45
Cc1cc(SC(C)(C)C)ccc1NC(C)C(=O)NC(N)=O (centres undefined)	0.5682
COCC(=O)N1CCCC2(CCN(CCN3CCCC3)CC2)C1.O=C(O)C(F)(F)F.O=C(O)C(F)(F)F	18.87
COCc1noc(CCNC(=O)c2cc(C)c(C)[nH]c2=O)n1	20.99
COc1ccc(Cl)cc1NCC(=O)NCCNc1ncccn1	100.4
O=C(N1CCC(Oc2ccncc2)CC1)C1(c2ccc(F)cc2)CC1	4.458
O=C(O)C(F)(F)F.O=C(c1ccsc1)N1CCc2onc(COc3ccccn3)c2C1	-81.7
Cc1cnn(CC2CN(Cc3cccnc3)CCO2)c1 (centres undefined)	94.04
CCOC(=O)[C@]12CCCN(Cc3nccs3)C[C@H]1CN(CC(C)C)C2.O=C(O)C(F)(F)F.O=C(O)C(F)(F)F	11.11
N[C@H]1CN(Cc2cnc(N3CCCC3)nc2)C[C@@H]1C1CC1	-16.17
CN(Cc1cccnc1)CC1CC12CCN(c1nncs1)CC2.O=C(O)C(F)(F)F.O=C(O)C(F)(F)F.O=C(O)C(F)(F)F (centres undefined)	10.12
CNC(=O)c1cc2c(nc1N(C)C)CCN(C)CC2.O=C(O)C(F)(F)F.O=C(O)C(F)(F)F	0.7225

SMILES	Percent Effect [%]
Cc1ccccc1-c1cncc(C2CCN(C(=O)CN(C)C)CC2)n1	-14.47
CC1CN(C(=O)c2ccnc(-n3cncn3)c2)c2ccccc2S1 (centres undefined)	-6.511
Cn1ccnc1CN1CCCCC1Cn1cccn1 (centres undefined)	5.027
O=C(NC1CCCCC1)c1ccc(Oc2ccc3nncn3n2)cc1	113.3
CS(=O)(=O)N1CCC(Oc2cnccn2)CC1	-17.13
Cc1cccc(OCCC(=O)N2CCN(S(=O)(=O)N(C)C)CC2)c1C	-2.723
CC(=O)N1CCC(NC(=O)c2ccccc2-n2cnnn2)CC1	3.237
O=C(O)[C@@H]1CN(C(=O)c2ccc(Cl)cc2)C[C@H]1c1cccc(F)c1	111.8
Cc1cc(C)n(CC2CCCCN2C(=O)c2ccc3c(c2)OCO3)n1 (centres undefined)	-4.429
O=C(NCCCO)Nc1ccccc1	-6.748
CN(CCC#N)C(=O)C(C)(C)Oc1ccc(C(N)=O)cc1	113.2
Cc1occc1C(=O)Nc1ccc(C(=O)NC[C@H]2CCCN2)cc1	-11.64
O=C(CS(=O)(=O)Cc1ccccc1)NCc1ccccc1F	-49.77
CN1CCN(S(=O)(=O)c2cncc(F)c2)c2ccccc2C1	-3.116
O=C(O)[C@@H]1CN(C(=O)c2ccc3[nH]nnc3c2)C[C@H]1c1cccc(F)c1	0.7419
COCC(O)CNC(=O)c1coc(COc2cccc(F)c2)n1 (centres undefined)	3.844
NC(=O)C1(CCCc2ccccn2)CCCN(Cc2ncc[nH]2)C1 (centres undefined)	141.6
CC(C)N1CCC(CC(=O)NC(C(=O)O)c2ccc(F)cc2)CC1 (centres undefined)	7.704
O=C(c1c[nH]c2ncccc12)N1CCC(COc2ccccc2)CC1	-0.9312
O=C(C1=CC2(CCNCC2)c2ccccc21)N1CCCC1	-0.6834
CC(C(=O)NC1(C#N)CCCCC1)N1CCc2c(ncn2C2CC2)C1 (centres undefined)	2.173
O=C(C1CC=CC1)N1CCc2c(COCc3ccncc3)cncc2C1.O=C(O)C(F)(F)F.O=C(O)C(F)(F)F	-4.118

SMILES	Percent Effect [%]
CC(C)c1noc(CCCC(=O)NC(C)c2nnc3n2CCC3)n1 (centres undefined)	-3.557
COc1ccc2cc(CNc3c(C)nn(C(C)C)c3C)ccc2c1	-4.986
COc1ccccc1N1CCN(C(=O)CCn2nnnc2C)CC1(C)C	3.802
CCN1CCO[C@]2(CCC[C@H]2COCc2csc(C)n2)C1.O=C(O)C(F)(F)F.O=C(O)C(F)(F)F	-10.73
CC(C)OCc1ncn2c1CN(Cc1cnn(C)c1)CCC2.O=C(O)C(F)(F)F	-6.941
Cc1cnn(CC(=O)N2CCC3(CCC(=O)N(C4CCCC4)C3)CC2)c1	-24.67
COCC1CN(C(=O)Cc2ccccn2)Cc2ncn(C)c21 (centres undefined)	-6.541
COc1c(CNC2CCCOc3ccccc32)c(C)nn1C (centres undefined)	-2.484
[O-][S+](Cc1c(F)cccc1Cl)Cc1nnnn1C1CC1 (centres undefined)	117.1
Cc1nnc(CN2CCC(N(C)Cc3nnc(C4CC4)n3C)C2)o1 (centres undefined)	-3.428
COCc1nc(CNc2cccc(-c3csc(C)n3)c2)cs1	-8.53
CC(C)NC(=O)NCc1nnc2n1C(C(=O)N(C)C)CC2 (centres undefined)	107
CC(=O)N1CCC(c2cccc(NC3CCOCC3)n2)CC1	84.73
O=C(Nc1ccccc1)N1CCc2nc(C(=O)N3CCCC3)sc2CC1	124.8
c1cncc(CNc2cccc(OCCN3CCCCC3)c2)c1	1.449
Cc1cc(C(=O)N2CCN(c3nc4c(C)cccc4s3)CC2)no1	128.5
Cc1ccc(N2CCOCC3(CCCN(c4ncc(F)cn4)C3)C2)nn1 (centres undefined)	110.3
O=C(NCCO)Nc1ccc(Br)c(F)c1	-6.574
CCOCC1CN(C(=O)c2cnoc2C)Cc2cnn(C)c21.O=C(O)C(F)(F)F (centres undefined)	112.3
CCSc1nc(N)c(NC(=O)c2ccc(OC)c(OC)c2)c(=O)[nH]1	-7.588
CC(C)(C)C(Cn1cccn1)NC(=O)c1ccco1 (centres undefined)	126.5
COc1cc(F)c(NCc2nc3ccccc3n2C)cc1OC	108.7

SMILES	Percent Effect [%]
COCCN(C)C(=O)Nc1ccn(-c2cccc(C(F)(F)F)c2)n1	-15.63
CCOC(C)c1nc(CN2CCC(CNC(C)=O)CC2)cs1 (centres undefined)	-3.059
Cc1cnn(CC2CCCN2C(=O)c2ccccc2-n2cnnn2)c1 (centres undefined)	114.3
Cc1nn2cccnc2c1C(=O)NCc1ccccc1OCC1CC1	6.014
CCC(C(=O)NCc1csc(N2CCOCC2)n1)n1cccn1 (centres undefined)	4.05
Cl.N#Cc1cnc2ccccc2c1N1CCN(CCC(=O)O)CC1	-4.307
COc1ccc2[nH]nc(CN3CCC(C(C)N(C)C)CC3)c2c1 (centres undefined)	2.332
Cc1nc(COC[C@@]23CCC[C@@H]2CN(Cc2nccs2)C3)cs1.O=C(O)C(F)(F)F	8.352
CCc1cc(N(C)CCc2noc(C)n2)nc(N2CCOCC2)n1	-13.53
Cc1cc(CNC(=O)[C@H]2CCCCN2C(=O)OC(C)(C)C)on1	-34.39
COc1cccc(-c2c[nH]c(C3CCCN3)n2)c1.Cl.Cl (centres undefined)	-13.27
O=C(CCc1cccs1)N1CCCC1c1noc(C2CC2)n1 (centres undefined)	100.7
CC(=O)NCc1nccnc1C1CCN(C(=O)c2cc[nH]n2)CC1	109
CNc1nc(C(=O)N2CCCCC2c2ccc(CN(C)C)cc2)cs1 (centres undefined)	-11.93
CNC(=O)N1CCC(NC(=O)c2cnn(C)c2)CC1	87.43
CC(=O)Nc1ccc(CCC2(NC(=O)C3CCCO3)CCCCC2)cn1 (centres undefined)	144.1
CC(=O)N1CCCN(C(=O)NCCc2ccc(Cl)s2)CC1	4.085
Cn1ccc(C(=O)NC2CCC23CCN(Cc2cnn(C)c2)CC3)c1.O=C(O)C(F)(F)F (centres undefined)	118.5
N#Cc1cn(C2CC2)c(=O)n(Cc2noc(-c3cccs3)n2)c1=O	11.53
CC(C)Nc1nc2c(cc1C(=O)NCC1CC1)CCN(C)CC2.O=C(O)C(F)(F)F.O=C(O)C(F)(F)F	0.01551
O=C(O)C(F)(F)F.O=S(=O)(C1CC1)N1CCC2(CCCN(c3ncccn3)C2)C1 (centres undefined)	97.03
CC[C@@]1(O)CCN(C(=O)CN(C)Cc2ccc(F)cc2)C[C@H]1O	-15.44

SMILES	Percent Effect [%]
COc1ccc(F)cc1S(=O)(=O)N1CCC(Oc2ccc(Cl)cn2)CC1	-6.405
Cc1ccccc1C(C)(C)CNC(=O)CCSc1nnnn1C	-6.777
O=C(c1ccco1)N1CC[C@@H]2O[C@H](COCC3CCOCC3)CC[C@@H]21	-18.62
Cc1noc(C2CCCN(C(=O)c3cncc(Br)c3)C2)n1 (centres undefined)	-3.695
CN(Cc1cccs1)C(=O)CNC1CCc2ncnn2C1 (centres undefined)	-0.9071
CNC(=O)C1CN(C(=O)c2ccncc2)CCN(S(C)(=O)=O)C1 (centres undefined)	113
O=C(c1cccnc1)N1CCN2C(=O)N(Cc3ccc(F)cc3)C[C@H]2C1	2.014
Cc1ccc(CNC(=O)Cn2ncc3c2c(C)nn3C)cc1	2.775
CC(C)CCC(=O)NCc1ccc(N2CCCCC2)cc1	9.507
O=C(O)C(F)(F)F.c1ccc(N2CCOC3(CCCN(c4nncs4)C3)C2)nc1 (centres undefined)	-13.18
Cc1cccc(N(CCC(N)=O)C(=O)c2ccnc(C)n2)c1	-10.53
CCc1ccc(CN2CCN(C(=O)C(C)C)[C@@H]3CS(=O)(=O)C[C@@H]32)cc1	-2.722
Cn1ncc2c(=O)[nH]c(CN(Cc3ccco3)C3CC3)nc21	87.32
CN1CCC(NC(=O)Cc2csc(C(C)(C)C)n2)CC1	-5.316
O=C(Nc1ccc2c(c1)OC1(CCCCC1)O2)c1ccc(=O)[nH]n1	13.01
Cn1cc(CN2CCC(F)(F)C3(CCN(c4ncccn4)C3)C2)cn1.O=C(O)C(F)(F)F.O=C(O)C(F)(F)F (centres undefined)	111.9
CCN(CC)c1ccc(C(=O)NCc2cccnc2-n2cncn2)cn1	14.25
Cn1ccnc1SCCNC1CCN(c2nc3ccccc3s2)CC1	0.5729
Cc1ncccc1NC(=O)[C@@H]1C[C@@H]2CCN(Cc3cccs3)C[C@H]2O1.O=C(O)C(F)(F)F.O=C(O)C(F)(F)F	-1.319
CCNC(=O)[C@@H]1C[C@@H](n2cc(CN(CC)CC)nn2)CN1	-7.284
Cc1noc(C)c1CN1CCC2(CCN(Cc3cccc(F)c3)CC2)C1.O=C(O)C(F)(F)F.O=C(O)C(F)(F)F	108.5
